Data taken from PubChem BioAssay (NCI).
This is part of a sample that, as a whole, favours compounds with a hit. Of some 79,000 tested, about 15% had one in any assay. Values without a mark were called inactive. The source made the active and inactive calls. Rule as the data show it: active = growth inhibition above about 70%; inactive = the rest.

Key:
[1] = NCI Yeast Anticancer Drug Screen. Data for the rad50 strain (AID 155);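 also: 0% = growth of vehicle-only cultures of the same strain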; conditions: S. cerevisiae rad50 strain growth inhibition, stronger effect = higher value
How it was run: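 Genetically altered yeast (DNA repair pathway); compound treatment; growth inhibition vs vehicle ctrl.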

[2] = NCI Yeast Anticancer Drug Screen. Data for the mec2-1 strain (AID 157); conditions: S. cerevisiae mec2-1 strain, stronger effect = higher value
How it was run: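 Compounds were applied to mec2-1 yeast cells. Their growth was then compared with that of vehicle-treated cultures to give growth inhibition.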

[3] = NCI Yeast Anticancer Drug Screen. Data for the sgs1 mgt1 strain (AID 161);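 also: 0% = growth of cultures given vehicle only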; conditions: S. cerevisiae sgs1 mgt1 strain, stronger effect = higher value
How it was run: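 Compounds are added to genetically altered yeast, and growth is compared with cultures given vehicle alone to give percent inhibition.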

[4] = NCI Yeast Anticancer Drug Screen. Data for the cln2 rad14 strain (AID 165);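 also: 0% = growth equal to vehicle treated cultures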; conditions: S. cerevisiae cln2 rad14 strain, stronger effect = higher value
How it was run: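 Strain: cln2 rad14 yeast, altered in cell cycle control and DNA damage repair. Read-out: growth inhibition vs vehicle.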

[5] = NCI Yeast Anticancer Drug Screen. Data for the bub3 strain (AID 167); conditions: S. cerevisiae bub3 mutant strain, stronger effect = higher value
How it was run: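 Yeast carrying a defined mutation is treated with each compound, and growth is compared with that of vehicle-exposed cells to give inhibition.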

[6] = NCI Yeast Anticancer Drug Screen. Data for the mlh1 rad18 strain (AID 175); conditions: S. cerevisiae mlh1 rad18 strain growth inhibition, stronger effect = higher value
How it was run: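 A repair-deficient yeast strain is exposed to test compound, and growth is scored relative to vehicle-treated controls.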

[7] = at 5.0 µM (retest, dose inferred, filed as 0.5)
[8] = at 50.0 µM (retest, dose inferred, filed as 5.0)

Row | SMILES | growth inhibition [1, 7] | growth inhibition [1, 8] | growth inhibition ([1]; at 50.0 µM) | growth inhibition [2, 7] | growth inhibition [2, 8] | growth inhibition ([2]; at 50.0 µM) | growth inhibition [3, 7] | growth inhibition [3, 8] | growth inhibition ([3]; at 50.0 µM) | growth inhibition [4, 7] | growth inhibition [4, 8] | growth inhibition ([4]; at 50.0 µM) | growth inhibition [5, 7] | growth inhibition [5, 8] | growth inhibition ([5]; at 50.0 µM) | growth inhibition [6, 7] | growth inhibition [6, 8] | growth inhibition ([6]; at 50.0 µM)
1 | O=[N+]([O-])C(Br)CO (stereo not given) | 2% | 91% (active) | 76% (active) | 2% | 99% (active) | 89% (active) | 3% | 94% (active) | 79% (active) | 9% | 95% (active) | 84.8% (active) | 7% | 99% (active) | 94% (active) | 4% | 97% (active) | 88.1% (active)
2 | CCC[CH2][Sn]1([CH2]CCC)[O]Cc2nc(C)ccc2[O]1 | 27% | 92% (active) | 77.5% (active) | 29% | 96% (active) | 81.8% (active) | 40% | 96% (active) | 80% (active) | 15% | 93% (active) | 71.9% (active) | 33% | 96% (active) | 83.7% (active) | 40% | 96% (active) | 85.5% (active)
3 | ClCCN(CCCl)CCN1c2ccccc2Sc2ccc3ccccc3c21 | 3% | 31% | 80% (active) | 2% | 53% | 40% | 7% | 81% (active) | 95.8% (active) | -7% | 18% | 70.9% (active) | -5% | 42% | 40.6% | 12% | 78% (active) | 83.5% (active)
4 | CCN1/C(=C\c2ccc3cc(C)ccc3[n+]2CC)[Se]c2ccccc21 | 98% (active) | 98% (active) | 99.2% (active) | 100% (active) | 100% (active) | 99.4% (active) | 95% (active) | 99% (active) | 99.5% (active) | 98% (active) | 94% (active) | 99.5% (active) | 95% (active) | 99% (active) | 97% (active) | 99% (active) | 99% (active) | 99.5% (active)
5 | Cc1cc(N(CCCl)CCCl)ccc1CN1CCCN(Cc2ccc(N(CCCl)CCCl)cc2C)C1c1cccc(F)c1 | 6% | 97% (active) | 40.8% | -27% | 99% (active) | 18% | 1% | 98% (active) | 80.5% (active) | 2% | 97% (active) | -0.15% | 3% | 98% (active) | 2.15% | 8% | 95% (active) | 76.5% (active)
6 | COc1ccccc1[As]=O (stereo not given) | 1% | 99% (active) | 99.3% (active) | -12% | 99% (active) | 99.6% (active) | 8% | 99% (active) | 99.5% (active) | -14% | 99% (active) | 98.6% (active) | 12% | 99% (active) | 99.2% (active) | 25% | 99% (active) | 99.4% (active)
7 | [Au+].c1c[n-]cn1.c1ccc([PH+](c2ccccc2)c2ccccc2)cc1 | 99% (active) | 98% (active) | 97.9% (active) | 99% (active) | 98% (active) | 98% (active) | 99% (active) | 98% (active) | 96.2% (active) | 98% (active) | 97% (active) | 93.6% (active) | 98% (active) | 98% (active) | 97.2% (active) | 99% (active) | 98% (active) | 97.7% (active)
8 | CC(C)(C)OOC(=O)c1ccccc1 | 26% | 99% (active) | 37.6% | 11% | 99% (active) | 18.4% | 14% | 93% (active) | 29% | 14% | 99% (active) | 0.5% | 3% | 99% (active) | 3.1% | 26% | 99% (active) | 75.3% (active)
9 | CC(C)(C)[CH2][Hg][Cl] | 100% (active) | 100% (active) | 99.7% (active) | 100% (active) | 100% (active) | 99.5% (active) | 100% (active) | 99% (active) | 99.5% (active) | 100% (active) | 99% (active) | 98.7% (active) | 100% (active) | 100% (active) | 99.5% (active) | 99% (active) | 99% (active) | 99.5% (active)
10 | CC(=O)C1CCC2C3CCC4=CC(=[N+]5CCCCC5)CCC4(C)C3CCC12C (stereo not given) | 98% (active) | 74% (active) | 95.4% (active) | 100% (active) | 95% (active) | 96.4% (active) | 97% (active) | 95% (active) | 97.5% (active) | 99% (active) | 87% (active) | 91.7% (active) | 99% (active) | 93% (active) | 93.5% (active) | 99% (active) | 92% (active) | 95.8% (active)
